Holding throughout (assay): Primary qHTS to identify gynecologic anti-cancer compounds using libraries of approved drugs and bioactive compounds (AID 1345084); also: nearly all actives have a fitted effect of over 55% in size
For one assay, the system named is C33A. The note with it: Gynecologic cancer cell panel viability, ATPlite luminescence, 48 h; series mostly up to 57.5 µM. An outline of the steps:
(§1)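 Measured: luminescence after ATPlite addition (15 min, RT). Exposure: 48 h, 37 C, 5% CO2.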

In another assay the test system is CAOV3. To be noted: Gynecologic cancer cell panel viability, ATPlite luminescence, 48 h; series mostly up to 57.5 µM. The essentials:
as §1

The test system of another assay is CASKI. The note with it: Gynecologic cancer cell panel viability, ATPlite luminescence, 48 h; series mostly up to 57.5 µM. The essentials: as §1
In the next assay the test system is Es-2. The note with it: Gynecologic cancer cell panel viability, ATPlite luminescence, 48 h; series mostly up to 57.5 µM. The essentials: as §1
For a further assay, the system named is HeLa. The note with it: Gynecologic cancer cell panel viability, ATPlite luminescence, 48 h; series mostly up to 57.5 µM. An outline of the steps:
as §1

For a further assay, the system named is Hek293T. To be noted: Gynecologic cancer cell panel viability, ATPlite luminescence, 48 h, control line for the selectivity index; series mostly up to 57.5 µM. An outline of the steps:
as §1

For the next assay, the system named is JEG-3. The note with it: Gynecologic cancer cell panel viability, ATPlite luminescence, 48 h; series mostly up to 57.5 µM. The essentials: as §1
For a further assay, the system named is OV90. To be noted: Gynecologic cancer cell panel viability, ATPlite luminescence, 48 h; series mostly up to 57.5 µM. An outline of the steps:
as §1

In another assay the test system is PA-1. The note with it: Gynecologic cancer cell panel viability, ATPlite luminescence, 48 h; series mostly up to 57.5 µM. An outline of the steps:
as §1

For a further assay, the system named is SKOV3. To be noted: Gynecologic cancer cell panel viability, ATPlite luminescence, 48 h; series mostly up to 57.5 µM. An outline of the steps: as §1
A further assay concerns Tov-21-G. The note with it: Gynecologic cancer cell panel viability, ATPlite luminescence, 48 h; series mostly up to 57.5 µM. An outline of the steps: as §1
The test system of a further assay is Tov112D. To be noted: Gynecologic cancer cell panel viability, ATPlite luminescence, 48 h; series mostly up to 57.5 µM. An outline of the steps:
as §1

Results filed as inconclusive are left out. Values without a mark were called inactive. Active and inactive are the calls of the source. Calls follow the shape of the dose curve; as a rule, active = well fitted cell-killing curve with a large enough effect; inconclusive = small, poorly fitted or top-dose-only effect, or effect the other way; inactive = flat fitted curve, though single readings scatter. Where a SMILES comes first, the peptide text is derived from it. The star is where a group is joined. AFC = O=c1cc(C(F)(F)F)c2ccc(N*)cc2o1
Potency is read from the fitted curve at half-maximal effect.

For `C/C(=C\CCC1(C)C2CCC(C2)C1(C)O)C(=O)O` (stereo not drawn), the Potency result in the assay with C33A, in the assay on CAOV3, with CASKI, in the assay with Es-2, in the assay on HeLa and with Hek293T was “inactive” each time. The Potency entry with JEG-3, in the assay with OV90, with PA-1, with SKOV3, in the assay on Tov-21-G and with Tov112D was “inactive” throughout.
Regarding `Cc1cc2c(c(=O)[nH]1)OC(C(O)CC(C)C)O2` (stereo not drawn), the Potency result with C33A, in the assay on CAOV3, with CASKI, in the assay with Es-2, in the assay on HeLa and in the assay on Hek293T was “inactive” in each case. Also, the Potency result with JEG-3, in the assay on OV90, in the assay with PA-1, in the assay on SKOV3, with Tov-21-G and in the assay with Tov112D was “inactive” throughout.
For `CC(C)(C)NCCCNC(=O)c1cccc(Br)c1`, the Potency entry in the assay on C33A, in the assay with CAOV3, in the assay on CASKI, with Es-2, with HeLa and with Hek293T was “inactive” in each case. Further, the Potency result with JEG-3, in the assay on OV90, with PA-1, with SKOV3, with Tov-21-G and in the assay on Tov112D was “inactive” throughout.
In the case of `O=C(CCc1nnc2n(Cc3ccc(Cl)cc3)c(=O)c3ccccc3n12)NCCC1=CCCCC1`, the Potency result in the assay with C33A, in the assay with CAOV3, in the assay with CASKI, in the assay with Es-2, in the assay on HeLa and in the assay with Hek293T was “inactive” throughout. The Potency entry in the assay with JEG-3, in the assay on OV90, in the assay on PA-1, in the assay with SKOV3, with Tov-21-G and with Tov112D was “inactive” each time.
For `O=C(OCC1=CC(O)C2C=CO[C@@H](O[C@@H]3O[C@H](CO)[C@@H](O)[C@H](O)[C@H]3O)C12)c1ccccc1` (stereo partly drawn), the Potency result with C33A, in the assay on CAOV3, with CASKI, in the assay with Es-2, with HeLa and with Hek293T was “inactive” in each case. For the same molecule, the Potency result in the assay on JEG-3, with OV90, with PA-1, in the assay with SKOV3, in the assay on Tov-21-G and with Tov112D was “inactive” in each case.
In the case of `C=C(F)c1sc(CNCCCNc2cc(=O)c3ccccc3[nH]2)c(C)c1Br`, the Potency entry with C33A, in the assay with CAOV3, with CASKI, in the assay on Es-2, with HeLa and in the assay with Hek293T was “inactive” throughout. In addition, the Potency entry in the assay on JEG-3, with OV90, in the assay on PA-1, with SKOV3, in the assay on Tov-21-G and in the assay on Tov112D was “inactive” in each case.
On to `O=C(OC[C@H]1O[C@H](O[C@]2(CO)O[C@H](CO)[C@@H](O)[C@@H]2O)[C@H](O)[C@@H](O)[C@@H]1O)c1ccccc1`, for which the Potency entry in the assay on C33A, in the assay with CAOV3, in the assay on CASKI, in the assay on Es-2, in the assay on HeLa and in the assay on Hek293T was “inactive” in each case. Also, the Potency entry in the assay with JEG-3, in the assay on OV90, in the assay on PA-1, in the assay on SKOV3, in the assay on Tov-21-G and in the assay on Tov112D was “inactive” in each case.
For `O=C(O)/C=C/c1cc2c(cc1O[C@@H]1O[C@H](CO)[C@@H](O)[C@H](O)[C@H]1O)OCO2`, the Potency entry with C33A, with CAOV3, with CASKI, with Es-2, in the assay on HeLa and in the assay with Hek293T was “inactive” each time. Moreover, the Potency entry with JEG-3, in the assay with OV90, in the assay with PA-1, in the assay on SKOV3, with Tov-21-G and in the assay with Tov112D was “inactive” each time.
In the case of `C[C@@H]1C[C@@H]([C@@H](O)C(C)(C)O)O[C@H]2C[C@@]3(C)C(=C12)C[C@H](O)[C@H]1[C@@]2(C)CCC(=O)C(C)(C)C2CC[C@@]13C` (stereo partly drawn), the Potency result in the assay on C33A, with CAOV3, in the assay on CASKI, in the assay on Es-2, in the assay on HeLa and in the assay with Hek293T was “inactive” each time. Also, the Potency entry in the assay on JEG-3, in the assay with OV90, in the assay with PA-1, in the assay on SKOV3, in the assay with Tov-21-G and in the assay with Tov112D was “inactive” in each case.
As to `CC(=O)OC1C(O)C2C(C)C3=CC(=O)OC3(O)CC2C2(C)CCCC(C)(CO)C12` (stereo not drawn), the Potency result with C33A, in the assay with CAOV3, with CASKI, with Es-2, in the assay with HeLa and in the assay on Hek293T was “inactive” each time. Moreover, the Potency entry in the assay with JEG-3, in the assay on OV90, in the assay with PA-1, in the assay with SKOV3, with Tov-21-G and in the assay on Tov112D was “inactive” in each case.
On to `O=C1C=CC(O)(/C=C/C(=O)OC[C@H]2O[C@@H](Oc3ccc(O)cc3)[C@H](O)[C@@H](O)[C@@H]2O)C=C1`, for which the Potency result in the assay with C33A, in the assay with CAOV3, with CASKI, in the assay on Es-2, in the assay with HeLa and in the assay on Hek293T was “inactive” each time. The Potency result with JEG-3, with OV90, in the assay with PA-1, with SKOV3, in the assay on Tov-21-G and in the assay with Tov112D was “inactive” throughout.
Regarding `C=C1OC2CC(C(=O)O)C=CC2NC1=O` (stereo not drawn), the Potency result in the assay on C33A, in the assay with CAOV3, in the assay with CASKI, with Es-2, with HeLa and in the assay on Hek293T was “inactive” throughout. For the same molecule, the Potency result in the assay with JEG-3, in the assay on OV90, in the assay with PA-1, in the assay with SKOV3, in the assay with Tov-21-G and in the assay with Tov112D was “inactive” each time.
As for `CC(=O)N[C@@H](Cc1c[nH]c2ccccc12)C(=O)N[C@@H](CCC(=O)O)C(=O)N[C@@H](Cc1cnc[nH]1)C(=O)N[C@@H](CC(=O)O)C(=O)Nc1ccc2c(C(F)(F)F)cc(=O)oc2c1` (Ac-WEHD-{AFC}), the Potency entry in the assay with C33A, in the assay on CAOV3, in the assay on CASKI, in the assay on Es-2, with HeLa and in the assay on Hek293T was “inactive” in each case. In addition, the Potency entry with JEG-3, with OV90, in the assay with PA-1, with SKOV3, in the assay with Tov-21-G and in the assay with Tov112D was “inactive” in each case.
Regarding `O=C(NCC(O)CO)c1ccncc1Nc1ccc(I)cc1F` (stereo not drawn), the Potency entry with C33A, with CAOV3, with CASKI, in the assay on HeLa, in the assay with Hek293T and in the assay on JEG-3 was “inactive” each time. Further, the Potency entry in the assay with PA-1, with SKOV3 and in the assay on Tov112D was “inactive” each time. The Potency is 2000 nM (active) with Es-2, 79.4 nM (active) with OV90 and 1580 nM (active) with Tov-21-G.

(Values after PubChem BioAssay (NCATS).)
